Measurements from PubChem BioAssay AID1159580 (chemical genetic matrix, 2015).
About 2,000 (36%) of roughly 5,500 compounds were called active. Roughly 18% stayed inconclusive and do not appear here. Rule as the data show it: active = normalized growth mostly below about 0.91 (no sharp cut-off); inconclusive = no clear call, values can overlap the other calls; inactive = mostly above about 0.92. This is one part of the list.

Assay: chemical genetic growth profiling, strain panel (AID 1159580);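 also: tested at 20 µM; growth read once vehicle control cultures reached saturation at 30 °C; 1 = growth at the plate median or of vehicle wells; lower values mean less growth of the strain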
Conditions: growth OD
[1] = S. cerevisiae deletion strains, locus YAL013W, strain DEP1, active compounds read low
[2] = S. cerevisiae deletion strains, locus YDR150W, strain NUM1, active compounds read low
[3] = S. cerevisiae deletion strains, locus YJR075W, strain HOC1, active compounds read low
[4] = S. cerevisiae deletion strains, locus YMR263W, strain SAP30, active compounds read low
[5] = S. cerevisiae deletion strains, locus YNL153C, strain GIM3, active compounds read low
[6] = S. cerevisiae deletion strains, locus YNL322C, strain KRE1, active compounds read low
[7] = S. cerevisiae deletion strains, locus YPL055C, strain LGE1, active compounds read low
[8] = S. cerevisiae deletion strains, locus YBR229C, strain ROT2, active compounds read low
[9] = S. cerevisiae deletion strains, locus YDL101C, strain DUN1, active compounds read low
[10] = S. cerevisiae deletion strains, locus YEL061C, strain CIN8, active compounds read low
[11] = S. cerevisiae deletion strains, locus YHR030C, strain SLT2, active compounds read low
[12] = S. cerevisiae deletion strains, locus YJR043C, strain POL32, active compounds read low
[13] = S. cerevisiae deletion strains, locus YLR039C, strain RIC1, active compounds read low
[14] = S. cerevisiae deletion strains, locus YLR262C, strain YPT6, active compounds read low

Measured: normalized growth

NC(=O)CCC(N)C(=O)O (stereo not given)
inactive: [1] 1.02 | S. cerevisiae deletion strains, locus YAL040C, strain CLN3, active compounds read low 0.998 | S. cerevisiae deletion strains, locus YCL061C, strain MRC1 (second series), active compounds read low 1 | [2] 0.999 | S. cerevisiae deletion strains, locus YDR363W, strain ESC2, active compounds read low 1.01 | S. cerevisiae deletion strains, locus YER002W, strain NOP16, active compounds read low 1.02 | S. cerevisiae deletion strains, locus YGR229C, strain SMI1, active compounds read low 1.04 | [3] 1.01 | [4] 0.997 | S. cerevisiae deletion strains, locus YNL128W, strain TEP1, active compounds read low 0.987 | [5] 0.99 | S. cerevisiae deletion strains, locus YNL175C, strain NOP13, active compounds read low 0.996 | S. cerevisiae deletion strains, locus YNL197C, strain WHI3, active compounds read low 0.997 | S. cerevisiae deletion strains, locus YNL224C, strain SQS1, active compounds read low 0.993 | [6] 1.01 | S. cerevisiae deletion strains, locus YOR083W, strain WHI5 (second series), active compounds read low 1.01 | [7] 1.03

BrC12CC3CC(CC(C3)C1)C2
inactive: [1] 1 | [8] 1.02 | [9] 1.01 | [2] 0.961 | [10] 1.01 | S. cerevisiae deletion strains, locus YGR078C, strain PAC10, active compounds read low 0.997 | [11] 1.05 | S. cerevisiae deletion strains, locus YHR087W, strain rtc3, active compounds read low 0.971 | [12] 1.02 | [3] 1.03 | S. cerevisiae deletion strains, locus YKL190W, strain CNB1, active compounds read low 1 | [13] 1.02 | S. cerevisiae deletion strains, locus YLR058C, strain SHM2 (second series), active compounds read low 1.02 | S. cerevisiae deletion strains, locus YLR085C, strain ARP6, active compounds read low 1.01 | [14] 1.02 | S. cerevisiae deletion strains, locus YML094W, strain GIM5, active compounds read low 0.997 | S. cerevisiae deletion strains, locus YMR219W, strain ESC1, active compounds read low 1 | [4] 0.975 | [5] 1.02 | S. cerevisiae deletion strains, locus YNL298W, strain CLA4 (second series), active compounds read low 0.996 | [6] 1.01 | S. cerevisiae deletion strains, locus YNR030W, strain Alg12, active compounds read low 0.999 | S. cerevisiae deletion strains, locus YOL006C, strain TOP1, active compounds read low 1.01 | [7] 1.03 | S. cerevisiae deletion strains, locus YPL241C, strain CIN2, active compounds read low 1 | S. cerevisiae deletion strains, locus YPR135W, strain CTF4, active compounds read low 0.99

CC1CC2C(C(O)CC3(C)C2CCC3(O)C(=O)COC(=O)CCC(=O)O)C2(C)C=CC(=O)C=C12 (stereo not given)
inactive: S. cerevisiae deletion strains, locus YBR021W, strain FUR4, active compounds read low 1.08 | [8] 1 | S. cerevisiae deletion strains, locus YCL029C, strain bik1, active compounds read low 0.97 | S. cerevisiae deletion strains, locus YDL035C, strain GPR1, active compounds read low 1.01 | S. cerevisiae deletion strains, locus YDL074C, strain BRE1, active compounds read low 1.01 | [9] 1.01 | S. cerevisiae deletion strains, locus YDL185W, strain tfp1, active compounds read low 0.959 | S. cerevisiae deletion strains, locus YDL192W, strain arf1, active compounds read low 0.982 | S. cerevisiae deletion strains, locus YDR101C, strain arx1, active compounds read low 0.993 | [2] 1 | S. cerevisiae deletion strains, locus YDR162C, strain NBP2, active compounds read low 1.02 | S. cerevisiae deletion strains, locus YDR318W, strain mcm21, active compounds read low 0.989 | S. cerevisiae deletion strains, locus YDR388W, active compounds read low 0.997 | S. cerevisiae deletion strains, locus YDR502C, strain sam2, active compounds read low 0.982 | [10] 1.01 | S. cerevisiae deletion strains, locus YER110C, active compounds read low 0.977 | S. cerevisiae deletion strains, locus YER155C, strain BEM2, active compounds read low 1.01 | S. cerevisiae deletion strains, locus YER167W, strain BCK2, active compounds read low 1.01 | S. cerevisiae deletion strains, locus YGL078C, strain dbp3, active compounds read low 0.984 | S. cerevisiae deletion strains, locus YGL086W, strain mad1, active compounds read low 1 | S. cerevisiae deletion strains, locus YGL248W, strain PDE1, active compounds read low 1.01 | S. cerevisiae deletion strains, locus YGR135W, strain pre9, active compounds read low 0.982 | S. cerevisiae deletion strains, locus YGR252W, strain gcn5, active compounds read low 0.992 | [11] 0.987 | S. cerevisiae deletion strains, locus YHR079C, strain IRE1 (second series), active compounds read low 0.979 | S. cerevisiae deletion strains, locus YHR094C, strain hxt1, active compounds read low 0.994 | S. cerevisiae deletion strains, locus YHR129C, strain ARP1, active compounds read low 0.999 | S. cerevisiae deletion strains, locus YHR200W, strain rpn10, active compounds read low 0.987 | S. cerevisiae deletion strains, locus YIL066C, strain RNR3, active compounds read low 1.03 | S. cerevisiae deletion strains, locus YIL073C, strain SPO22, active compounds read low 0.973 | S. cerevisiae deletion strains, locus YIL125W, strain kgd1, active compounds read low 0.983 | S. cerevisiae deletion strains, locus YIR030C, strain dcg1, active compounds read low 0.978 | S. cerevisiae deletion strains, locus YJL095W, strain BCK1, active compounds read low 1.05 | S. cerevisiae deletion strains, locus YJL134W, strain LCB3, active compounds read low 0.999 | S. cerevisiae deletion strains, locus YJL168C, strain set2, active compounds read low 0.979 | S. cerevisiae deletion strains, locus YJL187C, strain SWE1 (second series), active compounds read low 1.02 | [12] 1.04 | [3] 1 | S. cerevisiae deletion strains, locus YKL009W, strain mrt4, active compounds read low 0.97 | S. cerevisiae deletion strains, locus YKL068W, active compounds read low 0.968 | S. cerevisiae deletion strains, locus YKL085W, strain MDH1 (second series), active compounds read low 0.994 | S. cerevisiae deletion strains, locus YKL085W, strain MDH1, active compounds read low 0.994 | S. cerevisiae deletion strains, locus YKR001C, strain vps1, active compounds read low 0.984 | [13] 1.03 | S. cerevisiae deletion strains, locus YLR058C, strain SHM2, active compounds read low 0.999 | S. cerevisiae deletion strains, locus YLR102C, strain apc9, active compounds read low 0.991 | [14] 0.98 | S. cerevisiae deletion strains, locus YLR268W, strain sec22, active compounds read low 0.99 | S. cerevisiae deletion strains, locus YLR330W, strain CHS5, active compounds read low 0.987 | S. cerevisiae deletion strains, locus YLR342W, strain FKS1 (second series), active compounds read low 1.04 | S. cerevisiae deletion strains, locus YLR371W, strain rom2, active compounds read low 0.979 | S. cerevisiae deletion strains, locus YLR418C, strain cdc73, active compounds read low 1.02 | S. cerevisiae deletion strains, locus YML016C, strain PPZ1, active compounds read low 1.01 | S. cerevisiae deletion strains, locus YML032C, strain rad52, active compounds read low 1 | S. cerevisiae deletion strains, locus YML124C, strain tub3, active compounds read low 0.987 | S. cerevisiae deletion strains, locus YMR078C, strain ctf18, active compounds read low 0.979 | S. cerevisiae deletion strains, locus YMR223W, strain ubp8, active compounds read low 0.981 | [4] 1.02 | S. cerevisiae deletion strains, locus YMR307W, strain GAS1, active compounds read low 1.13 | S. cerevisiae deletion strains, locus YNL067W, strain RPL9B, active compounds read low 1.03 | [5] 1.03 | S. cerevisiae deletion strains, locus YNL233W, strain BNI4, active compounds read low 1.04 | S. cerevisiae deletion strains, locus YNL250W, strain rad50, active compounds read low 0.966 | S. cerevisiae deletion strains, locus YNL271C, strain bni1, active compounds read low 0.999 | S. cerevisiae deletion strains, locus YNL298W, strain CLA4, active compounds read low 0.993 | S. cerevisiae deletion strains, locus YNL307C, strain MCK1, active compounds read low 0.987 | [6] 1.01 | S. cerevisiae deletion strains, locus YNR052C, strain pop2, active compounds read low 0.982 | S. cerevisiae deletion strains, locus YOL012C, strain htz1 0.933 | S. cerevisiae deletion strains, locus YOL147C, strain pex11, active compounds read low 0.993 | S. cerevisiae deletion strains, locus YOR061W, strain CKA2, active compounds read low 1 | S. cerevisiae deletion strains, locus YOR069W, strain VPS5, active compounds read low 1 | S. cerevisiae deletion strains, locus YOR136W, strain idh2, active compounds read low 0.99 | S. cerevisiae deletion strains, locus YOR144C, strain elg1, active compounds read low 1 | S. cerevisiae deletion strains, locus YOR184W, strain ser1, active compounds read low 1.01 | S. cerevisiae deletion strains, locus YOR316C, strain cot1, active compounds read low 1 | S. cerevisiae deletion strains, locus YPR119W, strain clb2, active compounds read low 0.986 | S. cerevisiae deletion strains, locus YPR141C, strain kar3, active compounds read low 0.972 | S. cerevisiae deletion strains, locus YPR163C, strain tif3, active compounds read low 0.985 | S. cerevisiae deletion strains, locus YPR167C, strain met16, active compounds read low 0.969 | S. cerevisiae deletion strains, strain wtn01, active compounds read low 0.995 | S. cerevisiae strains, strain wild type, active compounds read low 1.01
